# Source: PubChem BioAssay (NCATS)
# Active and inactive are the calls of the source. The rule behind the calls is not given here.
# Conditions: Ebola virus entry assay, ratio channel
SMILES,AC50,outcome
CCC(CN)=C(c1ccccc1)c1ccccc1,17.8 µM (active),
CCc1cccc(N(C)C(N)=Nc2cccc3ccccc23)c1,14.1 µM (active),
CCCCCCCCCCCCCCNCCO,12.6 µM (active),
C[C@@H]1C[C@H]2[C@@H]3C[C@H](F)C4=CC(=O)C(Cl)=C[C@]4(C)[C@@]3(F)[C@@H](O)C[C@]2(C)[C@@]1(O)C(=O)CO,,inactive
CN(C)c1ccc(C(=C2C=CC(=[N+](C)C)C=C2)c2ccc(N(C)C)cc2)cc1,3.55 µM (active),
Clc1ccc(CO/N=C(\Cn2ccnc2)c2ccc(Cl)cc2Cl)c(Cl)c1,,inactive
CN(C)CCCSc1ccccc1NC(=O)/C=C/c1ccccc1,12.6 µM (active),
CN1CCC(Nc2ncc3ncnc(Nc4ccc(F)c(Cl)c4)c3n2)CC1,,inactive
COC(=O)C1=C(C)NC(C)=C(C(=O)OCCN2CCN(C(c3ccccc3)c3ccccc3)CC2)C1c1cccc([N+](=O)[O-])c1 (centres undefined),10 µM (active),
CCN(CC)CCOC(=O)C(c1ccccc1)c1ccccc1,,inactive
CCN(CC)Cc1nccn1-c1ccc([N+](=O)[O-])cc1C(=O)c1ccccc1Cl,,inactive
CCCCCCCCCCCCCCCC[N+](C)(C)CCN(Cc1ccc(OC)cc1)c1ncccn1,,inactive
CC(CC(C#N)(c1ccccc1)c1ccccc1)N(C)C (centres undefined),14.1 µM (active),
CN1CCC(N(Cc2ccccc2)c2ccccc2)CC1,4.47 µM (active),
CC[C@H](O)C(C[C@H](C)N(C)C)(c1ccccc1)c1ccccc1,8.91 µM (active),
COc1ccc2[nH]cc(CCN(C(C)C)C(C)C)c2c1,31.6 µM (active),
c1ccc(OCc2ccc(CCCN3CCOCC3)cc2)cc1,20 µM (active),
CC(=O)O[C@]1(C(C)=O)CC[C@H]2[C@@H]3C=C(Cl)C4=CC(=O)CC[C@]4(C)[C@H]3CC[C@@]21C,28.2 µM (active),
C=CCOC(Cn1ccnc1)c1ccc(Cl)cc1Cl (centres undefined),,inactive
CCC(OC(C)=O)C(CC(C)NC)(c1ccccc1)c1ccccc1 (centres undefined),2.51 µM (active),
c1cc(CN2CCCCC2)cc(OCCCNc2nc3ccccc3s2)c1,12.6 µM (active),

# Conditions: Ebola virus entry assay, reporter ratio channel; Channel type: primary
SMILES,AC50,outcome
CC(NCCC(c1ccccc1)c1ccccc1)c1ccccc1 (centres undefined),2.51 µM (active),
Oc1ccc(CCNCCCCCCNCCc2ccccc2)cc1O,1 µM (active),
CN(C)CCCN1c2ccccc2Sc2ccccc21,5.01 µM (active),
O=C(N[C@H]1N=C(c2ccccc2F)c2cccc3c2N(CC3)C1=O)c1cc2ccccc2[nH]1,20 µM (active),
CCNC(=O)N1CCN(CCCC(c2ccc(F)cc2)c2ccc(F)cc2)CC1,11.2 µM (active),
CN1CCCC(CC2c3ccccc3Sc3ccccc32)C1 (centres undefined),3.16 µM (active),
O=C1OC2(c3ccccc31)c1cc(I)c(O)c(I)c1Oc1c2cc(I)c(O)c1I,39.8 µM (active),
CN1CCC(=C2c3ccccc3CCc3cccnc32)CC1,31.6 µM (active),
O=C(c1ccc(F)cc1)C1CCN(CCn2c(=O)[nH]c3ccccc3c2=O)CC1,17.8 µM (active),
CCN(CC)CCOc1ccc(Cc2ccccc2)cc1,3.55 µM (active),
CSc1ccc(/C=C2/C(C)=C(CC(=O)O)c3cc(F)ccc32)cc1,,inactive
CCCCCCCCCCOCC(O)CN (centres undefined),1.78 µM (active),
CCCCOc1ccc(C(=O)CCN2CCCCC2)cc1,31.6 µM (active),
O[C@@H](COc1cccc2ncccc12)CN1CCN(C2c3ccccc3[C@@H]3[C@H](c4ccccc42)C3(F)F)CC1 (some centres undefined),10 µM (active),
O=C1[C@H]2CCCC[C@H]2C(=O)N1CCCCN1CCN(c2nsc3ccccc23)CC1,17.8 µM (active),
O=C(CCCN1CCC(O)(c2ccc(Br)cc2)CC1)c1ccc(F)cc1,5.62 µM (active),
COc1ccc(CCN2CCC(Nc3nc4ccccc4n3Cc3ccc(F)cc3)CC2)cc1,2.82 µM (active),
CCC(CN)=C(c1ccccc1)c1ccccc1,17.8 µM (active),
CCc1cccc(N(C)C(N)=Nc2cccc3ccccc23)c1,14.1 µM (active),

SMILES,AC50,outcome
CCCCCCCCCCCCCCNCCO,12.6 µM (active),
C[C@@H]1C[C@H]2[C@@H]3C[C@H](F)C4=CC(=O)C(Cl)=C[C@]4(C)[C@@]3(F)[C@@H](O)C[C@]2(C)[C@@]1(O)C(=O)CO,39.8 µM (active),
CN(C)c1ccc(C(=C2C=CC(=[N+](C)C)C=C2)c2ccc(N(C)C)cc2)cc1,3.55 µM (active),
Clc1ccc(CO/N=C(\Cn2ccnc2)c2ccc(Cl)cc2Cl)c(Cl)c1,31.6 µM (active),
CN(C)CCCSc1ccccc1NC(=O)/C=C/c1ccccc1,12.6 µM (active),
CN1CCC(Nc2ncc3ncnc(Nc4ccc(F)c(Cl)c4)c3n2)CC1,,inactive
COC(=O)C1=C(C)NC(C)=C(C(=O)OCCN2CCN(C(c3ccccc3)c3ccccc3)CC2)C1c1cccc([N+](=O)[O-])c1 (centres undefined),10 µM (active),
CCN(CC)CCOC(=O)C(c1ccccc1)c1ccccc1,39.8 µM (active),
CCN(CC)Cc1nccn1-c1ccc([N+](=O)[O-])cc1C(=O)c1ccccc1Cl,39.8 µM (active),
CCCCCCCCCCCCCCCC[N+](C)(C)CCN(Cc1ccc(OC)cc1)c1ncccn1,39.8 µM (active),
CC(CC(C#N)(c1ccccc1)c1ccccc1)N(C)C (centres undefined),14.1 µM (active),
CN1CCC(N(Cc2ccccc2)c2ccccc2)CC1,4.47 µM (active),
CC[C@H](O)C(C[C@H](C)N(C)C)(c1ccccc1)c1ccccc1,8.91 µM (active),
COc1ccc2[nH]cc(CCN(C(C)C)C(C)C)c2c1,31.6 µM (active),
c1ccc(OCc2ccc(CCCN3CCOCC3)cc2)cc1,20 µM (active),
CC(=O)O[C@]1(C(C)=O)CC[C@H]2[C@@H]3C=C(Cl)C4=CC(=O)CC[C@]4(C)[C@H]3CC[C@@]21C,28.2 µM (active),
C=CCOC(Cn1ccnc1)c1ccc(Cl)cc1Cl (centres undefined),39.8 µM (active),
CCC(OC(C)=O)C(CC(C)NC)(c1ccccc1)c1ccccc1 (centres undefined),2.51 µM (active),
c1cc(CN2CCCCC2)cc(OCCCNc2nc3ccccc3s2)c1,12.6 µM (active),
